The supplement of paper PMC11417369
± gives the standard deviation of the averaged measurements. The full ranking holds about 25,000 sequences; the median of “ln(normalized median fluorescence intensity)” is about 8.9, and the highest 2% start at about 10. The sample holds the highest values, similar sequences and a random draw of the others, so the mix is not that of the screen.

These sequences were tested on PfAP2-LT AP2 domain (GST-tagged) (assay: gcPBM binding intensity (ln(normalized median fluorescence intensity)); higher = stronger DNA binding).
How it was run: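 Binding intensity is the highest Masliner-normalised natural-log median intensity over replicate spots in either probe orientation. To obtain it, GST-tagged P. falciparum DNA-binding domains made in E. coli were incubated for 1 h on an Agilent 4 × 180k array of primer-extended double-stranded 36-bp intergenic genomic probes plus negative controls. Detection used Alexa488 anti-GST antibody with scanning at 488 nm.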
With “AATGTGTAGACACGCACACACAAAAAAATATTTATA [CACACA_site7384]” the “gcPBM binding intensity (ln)” value was 9.59 ± 0.36.
With “AACCACATACATATAACACACATATACAATATATAT [CACACA_site8607]” the “gcPBM binding intensity (ln)” value was 9.29 ± 0.39.
In the case of “TTCTATTTTAATATCTGTACATAATAAAGATCCATT [XGTACX_site1142]”, the “gcPBM binding intensity (ln)” value is reported as 8.46 ± 0.49.
“TTTGCCATAAAACACACACACATGTAAACCCCCTTT [CACACA_site1646]” was tested, and the “gcPBM binding intensity (ln)” value was 9.76 ± 0.2.
“AAGTAATCATCATAAAGTACTAAATTATATTGTCAA [XGTACX_site5841]” was tested, and the “gcPBM binding intensity (ln)” value was 8.67 ± 0.37.
In the case of “GAACCTTTAAAATACACACCCAAATCCTTTGAAATA [CACACA_site3630]”, the “gcPBM binding intensity (ln)” value is reported as 8.88 ± 0.42.
“TTTTCCTTTACATAATGTACACAAAAAAAAAAAAAA [XGTACX_site716]” was tested, and the “gcPBM binding intensity (ln)” value was 8.21 ± 0.35.
“GGATTTTAATGAACACGTACATAAAATTAAATAAAT [XGTACX_site7023]” was tested, and the “gcPBM binding intensity (ln)” value was 8.73 ± 0.45.
In the case of “AGGGACATATATATCACACACAAAAATTAGTCCCTT [CACACA_site2778]”, the “gcPBM binding intensity (ln)” value is reported as 9.39 ± 0.44.
For ATTATATTTATGTTGGTGCATTATACATGAAATTTA, the “gcPBM binding intensity (ln)” value was 8.68 ± 0.4.
For “TGTAATAAAATAATTAGTACACATATATGTATATTT [XGTACX_site5896]”, the “gcPBM binding intensity (ln)” value was 8.72 ± 0.33.
“AAGAGAAATGGGCACACACACACATATTATAGATAT [CACACA_site6828]” was tested, and the “gcPBM binding intensity (ln)” value was 9.8 ± 0.21.
With “ATTTTTTTGGAATTCACACACAAAAAAAAAAATAAA [CACACA_site2081]” the “gcPBM binding intensity (ln)” value was 8.79 ± 0.47.
In the case of “AAATTTGGCAAACACACACACACACCCACACCCACA [CACACA_site8095]”, the “gcPBM binding intensity (ln)” value is reported as 10.4 ± 0.19.
With “AAAAAAAATATGAAAACACACATATATAAATAAATA [CACACA_site113]” the “gcPBM binding intensity (ln)” value was 8.88 ± 0.46.
For TTTTTTTTTTTGTGGGTGCGTTTATAAAAACAGGAA, the “gcPBM binding intensity (ln)” value was 8.42 ± 0.33.
With “AAAAATAAAAAAAACACACATACCTTATTTTTGTTC [CACACA_site2634]” the “gcPBM binding intensity (ln)” value was 8.98 ± 0.42.
For “TGCAAGGAAAAACACACACACACATAAATGTATATA [CACACA_site751]”, the “gcPBM binding intensity (ln)” value was 9.79 ± 0.25.
In the case of “AGGATACACAGACACACACACATATATATATATATA [CACACA_site907]”, the “gcPBM binding intensity (ln)” value is reported as 10.47 ± 0.064.
In the case of “AACATATACACGAACACACACACATATAAATAAATA [CACACA_site6380]”, the “gcPBM binding intensity (ln)” value is reported as 9.87 ± 0.23.
With “TACATACATACATACACACACACATATAAATACATA [CACACA_site4626]” the “gcPBM binding intensity (ln)” value was 10.1 ± 0.4.
In the case of “GATCCATTATTGATCCGTACTTATTCATGTTATATA [XGTACX_site5946]”, the “gcPBM binding intensity (ln)” value is reported as 8.91 ± 0.51.
For “CATACATACATACATACACACATACAGATATATATA [CACACA_site4890]”, the “gcPBM binding intensity (ln)” value was 9.4 ± 0.38.
In the case of “AAAAAAAAAAAAAACACACATACATACATACATATA [CACACA_site4121]”, the “gcPBM binding intensity (ln)” value is reported as 9.13 ± 0.38.
“CTTTTTTGTTAAAGTGTGCGCAATAGTTATAGACTT [GTGCAC_site9670]” was tested, and the “gcPBM binding intensity (ln)” value was 8.87 ± 0.38.
For “CATTTTTCTATATGTGCATGTAAGATAAGAATAATT [TGCATGCA_site107]”, the “gcPBM binding intensity (ln)” value was 8.48 ± 0.3.
For “TTAGAAATTCATTTTACACACAATTCAAAAGAATGT [CACACA_site2104]”, the “gcPBM binding intensity (ln)” value was 8.79 ± 0.42.
For “CACCCCCACAGACACACACACACACCCACATATATA [CACACA_site365]”, the “gcPBM binding intensity (ln)” value was 10.54 ± 0.035.
In the case of “CATAAATTAAAACACACACACACAAAAAAAAAAAAA [CACACA_site2262]”, the “gcPBM binding intensity (ln)” value is reported as 9.84 ± 0.33.
For “AAAAAAAAAAAACACACACACACACTAGTACATACA [CACACA_site4551]”, the “gcPBM binding intensity (ln)” value was 10.2 ± 0.3.
In the case of “TACACGCATGGACACACACACACACCCATATATATA [CACACA_site4522]”, the “gcPBM binding intensity (ln)” value is reported as 10.3 ± 0.35.
For “TATATCTCATAGTATACACACACACCCACCCACATA [CACACA_site8513]”, the “gcPBM binding intensity (ln)” value was 9.9 ± 0.23.
With “AAAACATACATATATACACACATATATATATATATA [CACACA_site1852]” the “gcPBM binding intensity (ln)” value was 9.97 ± 0.53.
“AAAAAAAATAAACACACACACATACCCATAAATATA [CACACA_site5980]” was tested, and the “gcPBM binding intensity (ln)” value was 10 ± 0.13.
For “ATTCTACACGCACATACACACATATAAATATAAATA [CACACA_site7582]”, the “gcPBM binding intensity (ln)” value was 9.24 ± 0.35.
For “AATAATATCTGAAAATGTACATTTTATTATAAACAT [XGTACX_site8441]”, the “gcPBM binding intensity (ln)” value was 8.86 ± 0.45.
With “AATATGAACAGACACACACACACAAAAAAAAAAAAA [CACACA_site2012]” the “gcPBM binding intensity (ln)” value was 9.9 ± 0.56.
In the case of “TCTAACATATAATATTCACACACATATATATATTAT [CACACA_site8236]”, the “gcPBM binding intensity (ln)” value is reported as 9.21 ± 0.43.
“TTTGTCATTTTATTATGTACTCAGCATATAGGGGGG [XGTACX_site505]” was tested, and the “gcPBM binding intensity (ln)” value was 10.3 ± 0.33.
With “TAACATGATATATAATGTACATATAAGATATTTATA [XGTACX_site4383]” the “gcPBM binding intensity (ln)” value was 8.79 ± 0.45.
For “TAAAAAGGAAAACACACACACACATATATATATATA [CACACA_site3588]”, the “gcPBM binding intensity (ln)” value was 10.2 ± 0.26.
“CATACACCCATACATACACACATACATACACCCATA [CACACA_site5124]” was tested, and the “gcPBM binding intensity (ln)” value was 9.56 ± 0.31.
For “GTAAAAAAATAGCACACACACAAAAACACGCACAAA [CACACA_site6723]”, the “gcPBM binding intensity (ln)” value was 10.1 ± 0.23.
“AAAAAATATTGAAGTACACACATTATGAACTTTTTT [CACACA_site1733]” was tested, and the “gcPBM binding intensity (ln)” value was 8.78 ± 0.42.
“ATATCTATGTTTATCTCGAATAACTTAAAAAATTAT [CACACA_negctrl_site1131]” was tested, and the “gcPBM binding intensity (ln)” value was 8.45 ± 0.45.
